PubChem BioAssay (NCI)
Compounds without any hit were thinned out: in the full panel of roughly 83,000, 20% have a hit.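 How to read the values: 0–100, growth inhibition (40 = 60% inhibited); 0, no net growth; -100 to 0, cell death (-40 = 40% of starting cells died; -100 = all dead).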 Unmarked numbers belong to inactive results. The source made the active and inactive calls. The calls were made as follows: active = growth percent below 10; inactive = the rest.

Legend:
Assay in all cases: NCI-60 one-dose screen, 48 h (100 = growth as untreated, 0 = no growth, -100 = all killed)
Details in all cases: 10 µM unless noted
HCT-15 colon = test system: HCT-15 colon
HT29 colon = test system: HT29 colon
SNB-75 CNS = test system: SNB-75 CNS
SNB-19 CNS = test system: SNB-19 CNS
U251 CNS = test system: U251 CNS
PC-3 prostate = test system: PC-3 prostate
SK-MEL-5 melanoma = test system: SK-MEL-5 melanoma
UACC-62 melanoma = test system: UACC-62 melanoma
LOX IMVI melanoma = test system: LOX IMVI melanoma
SK-MEL-28 melanoma = test system: SK-MEL-28 melanoma

SMILES	growth (HCT-15 colon)	growth (HT29 colon)	growth (SNB-75 CNS)	growth (SNB-19 CNS)	growth (U251 CNS)	growth (PC-3 prostate)	growth (SK-MEL-5 melanoma)	growth (UACC-62 melanoma)	growth (LOX IMVI melanoma)	growth (SK-MEL-28 melanoma)
Cc1nn(Cc2ccccc2)cc1C(=O)Nc1sc2c(c1C(N)=O)CCC(=O)C2	13.6%	13.1%	54.5%	63%	23.2%	15.6%	28.8%	13.9%	17.2%	29.8%
Cc1cnc(Nc2ccc(N3CCN(C)CC3)cc2)nc1Nc1ccc(Cl)c(NS(=O)(=O)C(C)(C)C)c1	4.29% (active)	-31.1% (active)	-36.8% (active)	53.1%	24.2%	39.4%	-8.43% (active)	16.1%	-84.4% (active)	35.2%
O=C(NCCOCCOCCNc1cccc2c1C(=O)N(C1CCCNC1=O)C2=O)c1cc2c(o1)C(=O)c1ccccc1C2=O (stereo not given)	-65.3% (active)	2.43% (active)	-98.3% (active)	3.8% (active)	-36.4% (active)	4.67% (active)	-98.7% (active)	-81.7% (active)	-59% (active)	-28.6% (active)
Cc1nc(Nc2ccc(NC(=S)Nc3ccccc3)cc2)nc2nc(Nc3cccc(Cl)c3)[nH]c(=O)c12	98.2%	114%	84.7%	102%	92%	93.1%	102%	102%	92%	93.2%
CCN(CC)CC(=O)Nc1cccc(C(=O)OC(C)C)c1	93.9%	81.5%	107%	106%	100%	80.8%	107%	102%	96.2%	102%
O=C1CSC(c2ccccc2Cl)N1c1nnc(Cn2cnnc2)o1 (stereo not given)	27.6%	22.2%	50.2%	64.5%	32.7%	71.2%	23.7%	38.6%	62.5%	58.7%
CC(C)N(CCOC(=O)Nc1ccccc1Cl)C(C)C	108%	97.1%	107%	98.6%	98.8%	74%	97.5%	96.4%	101%	110%
Cc1c2c(cn1Cc1ccccc1)CCc1cn(C)nc1-2	95.1%	98%	95.9%	105%	97.2%	71.4%	53.5%	70.4%	85.2%	104%
C=C(C)[C@@H]1CC[C@@]2(C(=O)O)CC[C@]3(C)C(CCC4[C@@]5(C)CCC(OS(=O)(=O)c6ccccc6)C(C)(C)C5CC[C@]43C)C12 (stereo not given in full)	39.7%	58.4%	86.1%	83.6%	41.5%	44.4%	35.6%	47.5%	53.8%	86%
COc1cc2c(O)n(CCCn3ccnc3)c3c4cnc5cccc(c(=O)c3c2cc1OC)c54	95.2%	33.8%	52%	33.8%	14%	28.2%	24.9%	15%	3.76% (active)	79.6%
N#C/C=C(\c1ccc([N+](=O)[O-])cc1)n1nnc2cc(Cl)c(Cl)cc21	-39.1% (active)	3.93% (active)	18.1%	41.5%	11.8%	-12.5% (active)	38.5%	3.91% (active)	-79.9% (active)	43.2%
O=C1Nc2ccccc2SC1C1SC(=S)N(Cc2ccccc2)C1=O (stereo not given)	103%	12.9%	51.4%	107%	98.3%	88.4%	95.9%	98.5%	86.2%	58.8%
NS(=O)(=O)c1cnccc1-n1ccc(=O)c(S(N)(=O)=O)c1	90.8%	105%	73.8%	88.1%	96.6%	86.5%	103%	96.9%	97.1%	92.5%
CC(C)(C)c1ccc(C(=O)Nc2sc3c(c2C(N)=O)CCC(=O)C3)cc1	-29.3% (active)	3.24% (active)	-49.3% (active)	15.2%	-43.8% (active)	-5.7% (active)	-81.2% (active)	-36.7% (active)	-55.1% (active)	-14.9% (active)
CN(C)c1ccc(/C=C2\C=C(c3ccccc3)N(CCc3ccccc3)C2=O)cc1	83.2%	77.8%	-29.1% (active)	46.6%	33.2%	52.3%	82.7%	67.3%	48.9%	89.8%
O=c1[nH]c(NCc2nnnn2-c2ccc(Br)cc2)nc2sc3c(c12)CCCC3	98%	95.5%	93.2%	96.1%	83.8%	84.4%	99.5%	87.1%	95.8%	112%
C=C1C(=O)O[C@H]2[C@H]1CC/C(Cn1cc(CNCCc3c[nH]c4ccccc34)nn1)=C\CC[C@@]1(C)O[C@@H]21	102%	61.2%	79.8%	98.3%	92.8%	94.1%	96.5%	84.7%	94%	89%
CCOc1cccnc1/C=N/NC(N)=S	40.2%	56.7%	68.7%	69.4%	36.1%	37.3%	55.4%	50.6%	35.9%	76.1%
CN(C)CCCCNc1ccc(NCCCCN(C)C)c2c1C(=O)c1c(O)ccc(O)c1C2=O	-66.4% (active)	-52.3% (active)	79.5%	2.06% (active)	-85.6% (active)	-76.9% (active)	89.4%	104%	-79% (active)	112%
O=c1ccn(C2OC(F)(CO)C(O)C2F)c(=O)[nH]1 (stereo not given)	103%	94.5%	95.9%	105%	94.8%	93.1%	108%	103%	97.3%	109%
CCCCCCCCN(CCCCCCCC)C(=N)c1ccnc2ccccc12	-88.2% (active)	-87.1% (active)	-95.7% (active)	-70.8% (active)	-95.6% (active)	-88.7% (active)	-96.6% (active)	-74.5% (active)	-100% (active)	-86% (active)
CCN(CC)CCNc1ccc(C)c2sc3cc(C)ccc3c(=O)c12	21.2%	1.25% (active)	67.2%	57.6%	45.5%	41%	21.9%	-15.2% (active)	28.4%	74.5%
O=C(NCOC(O)C(Cl)(Cl)Cl)NCOC(O)C(Cl)(Cl)Cl (stereo not given)	95.8%	94.4%	85.6%	98.4%	102%	95.6%	102%	98.8%	97.7%	92.8%
COc1cc(-c2ccc(N=Nc3c(O)c(C(=O)Nc4ccccc4OC)cc4ccccc34)c(OC)c2)ccc1N=Nc1c(O)c(C(=O)Nc2ccccc2OC)cc2ccccc12	101%	108%	74.8%	96%	94%	93.4%	98.9%	101%	86.3%	97.4%
CC(C)CCC[C@@H](C)[C@H]1CCC2C3=CCC4C(=O)C=CC(=O)C4C3CC[C@@]21C (stereo not given in full)	3.29% (active)	11.3%	7.34% (active)	38.2%	11.5%	9.01% (active)	-48.5% (active)	28.7%	-43.4% (active)	41.9%
O=S(=O)(Nc1ccsc1-c1nc(-c2ccccc2)no1)c1cc(Cl)cc(Cl)c1	91.9%	98.5%	73%	98.8%	97.8%	86.7%	93.5%	83.6%	96.5%	88.2%
